Most compounds without a hit are left out; they make up all but 21% or so of the library.
Shiga inhibitor – A qHTS for Small Molecule Inhibitors of Shiga Toxin; 290,000 compounds, 9.2% hits; Vero cells, Shiga toxin protein synthesis inhibition reporter; inhibition, % at 38.7 µM; AID 2315, 2010; in the data active means inhibition mostly above about 28%, no sharp cut-off; inactive means mostly below about 43%; further: 0% is about no effect
CHX counter – Cycloheximide Counterscreen for Small Molecule Inhibitors of Shiga Toxin; max response, %; cell reporter, cycloheximide protein synthesis inhibition counterscreen; 300,000 compounds, 12% hits; in the data active means max response mostly above about 13%, no sharp cut-off; inactive means mostly below about 14%; further: read at 38.3 µM for the half of the compounds with a filed dose; 0% is about no effect
Pf growth 96h – Primary qHTS for delayed death inhibitors of the malarial parasite plastid, 96 hour incubation | P. falciparum luciferase reporter growth, 96 h | Potency, µM (top dose mostly 28.7 µM), without a hit: at the top dose activity change, negative = inhibition, usual class: inhibitors | 320,000 compounds, 6.9% hits; active means well fitted inhibition curve with a large enough effect; inconclusive means small, poorly fitted or top-dose-only effect, or another doubt; inactive means no such curve, though single readings can be large or run the other way; further: potency means the concentration at half of the fitted maximal effect; on the % scale 0 is the no-effect control and ±100 the full control effect
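Cell-based qHTS: luciferase-tagged P. falciparum in erythrocytes (2% hematocrit, 0.05% parasitemia final) incubated with compounds for 96 hours, 37 C, 5% CO2; luciferase detection reagent then added and luminescence measured.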
NS1 inh – qHTS Assay for Inhibitors of Influenza NS1 Protein Function; Potency, µM (doses to about 46.1 µM), for inactives: at the highest dose activity, positive = more growth; 270,000 compounds, 0.4% hits; AID 2326, 2010; further: potency means the concentration at half of the fitted maximal effect; actives are rising curves; nearly all actives have a fitted effect of over 50% in size
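Growth recovery, yeast-based: influenza A NS1 expressed in S. cerevisiae causes slow growth, and suppressors are detected by OD600. The parent strain without NS1 is used as positive control.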
Pf growth 48h – Primary qHTS for delayed death inhibitors of the malarial parasite plastid, 48 hour incubation. P. falciparum luciferase growth in erythrocytes, 48 h. Potency, µM (doses to about 28.7 µM), for the others: top-dose activity change, negative = inhibition, most hits filed as inhibitors. 310,000 compounds, 5.9% hits; active means well fitted inhibition curve with a large enough effect; inconclusive means small, poorly fitted or top-dose-only effect, or another doubt; inactive means no such curve, though single readings can be large or run the other way; further: potency means the concentration at half of the fitted maximal effect; on the % scale 0 is the no-effect control and ±100 the full control effect
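In quantitative HTS format, infected erythrocytes bearing luciferase-reporter parasites were treated for a single generation at 37 C. Luminescence after adding detection reagent served as the growth measure.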
SARS PLpro yeast – qHTS of Yeast-based Assay for SARS-CoV PLP; S. cerevisiae expressing SARS-CoV PLpro, growth rescue; Potency, µM (titrated, usually from 32.9 µM), for the others: at the highest dose activity, positive = growth rescue, most hits filed as activators; 330,000 compounds, 0.19% hits; AID 485353, 2010; further: potency means the concentration at half of the fitted maximal effect; 0% is about no effect; nearly all actives have a fitted effect of over 55% in size
Starred values were filed as active, the others as inactive; ? = inconclusive; . = no result shown. Unless noted, the call rests on the fitted dose curve.

SMILES	Shiga inhibitor	CHX counter	Pf growth 96h	NS1 inh	Pf growth 48h	SARS PLpro yeast
COc1ccc(CNC(=O)C2CCN(c3nc(-c4ccccc4)nc4c3CCC4)CC2)cc1	8.7	-0.8	?	1.9%	1.85µM*	1.2%
C=CCNC(=S)N/N=C/c1ccc(C(F)(F)F)cc1	3.2	6.7	?	.	?	12.4%
O=C(Nc1nnc(C2CC2)s1)C1CC(=O)N(c2ccc3c(c2)OCCO3)C1 (centres undefined)	30.7*	31.2*	31.4%	27.3%	64.4%	11.9%
COc1ccc(-n2ncc3c2CC(C)(C)CC3NC(=O)c2ccoc2C)cc1 (centres undefined)	15.4	16.7*	?	-4.7%	?	.
Cc1ccc(NC(=O)c2cccc(S(=O)(=O)N3CCN(C)CC3)c2)cc1F	9.5	0.9	?	7.2%	?	-0.1%
COc1ccccc1N1CC(O)=C(c2nc3ccccc3c(=O)[nH]2)C1=N	-3.4	16.0	6.4%	-5.7%	9.28µM*	-2.4%
C[C@@H]1C(=O)O[C@H]2C[C@@]34[C@H]5C[C@@H](C(C)(C)C)[C@]36[C@H](OC(=O)[C@H]6O)O[C@]4(C(=O)O5)[C@]21O	-8.6	-4.2	.	.	.	.
Cc1noc(C(=O)NCc2ccccc2)c1Cl	-18.6	-0.5	-1.2%	-14.3%	.	2.6%
c1ccc2c(c1)CCOC2CNCCCN1CCCCC1 (centres undefined)	-5.9	-4.4	11.7µM*	5.7%	?	-9.8%
O=C(OCC(=O)N1CCc2ccccc21)c1ccc[n+]([O-])c1	-3.6	-5.7	?	-3.7%	5.7%	-2.4%
CCOC(=O)Oc1c(OC)cc(C(=O)O[C@@H]2C[C@@H]3CN4CCc5c([nH]c6cc(OC)ccc56)[C@H]4C[C@@H]3[C@H](C(=O)OC)[C@H]2OC)cc1OC	.	.	2.94µM*	.	2.62µM*	.
Nc1ccccc1C(=O)OCC(=O)N1CCc2ccccc21	79.1*	39.0*	.	-8.6%	197.6%	-3.7%
Cc1cccc2nc(COc3ccc(Cl)c4cccnc34)cn12	102.1*	32.5*	61.3%	-30.3%	18.8%	-0.7%
Fc1ccc(-c2ccc(Nc3cccc(F)c3)nn2)cc1	51.1*	46.3*	0.6%	-1.2%	?	-0.5%
O=C(O)C(Cc1ccccc1)N1C(=O)c2ccccc2C1=O (centres undefined)	-3.4	-5.1	14.7µM*	5.0%	.	0.4%
CCN(CCNC(=O)C1CCN(c2nnc(-n3cccc3)s2)CC1)c1ccccc1	8.7	-1.8	4.9%	-78.8%	-24.6%	-2.5%
O=C(Nc1ccc(Cl)c(Cl)c1)Nc1ccon1	14.6	17.6*	76.8%	-93.5%	1.0%	-13.9%
CCCC(=O)N(CCc1ccc(OC)cc1)Cc1nc2ccccc2c(=O)[nH]1	-9.4	-6.3	10.4µM*	-5.3%	.	6.9%
COc1cc(/C=N/OCC(=O)NC23CC4CC(CC(C4)C2)C3)ccc1OCc1ccccc1	101.2*	36.4*	9.28µM*	-8.5%	?	-11.2%
COc1ccccc1OCC(=O)Nc1ncc(C)s1	.	.	183.9%	.	138.1%	6.7%
CCN1CCN(C(=O)C2CCN(S(=O)(=O)c3ccc(Br)cc3)CC2)CC1	-3.6	0.8	?	-11.3%	0.1%	-1.2%
Cc1ccc(C(=O)c2cn[nH]c2-c2cc(Cl)ccc2O)cc1	7.0	-1.3	?	-123.3%	24.1%	-21.4%
COc1ccccc1C(=O)N1CCc2ccccc21	-1.1	1.7	-17.2%	-1.6%	-9.7%	1.9%
COc1ccc(C(=O)COC(=O)Cc2c[nH]c3ccccc23)c(OC)c1	.	.	0.3%	.	-16.1%	-20.0%
CCN1CCN(c2ccc(S(=O)(=O)N3CCCCC3)cc2NC(=O)COc2cc(C)ccc2Cl)CC1	.	.	1.85µM*	.	11.7µM*	2.9%
c1ccc2[nH]c(CCCc3nc4ccccc4[nH]3)nc2c1	-5.1	-2.0	13.1µM*	9.0%	?	-8.5%
Cn1c(=O)c2c(c3ccccc31)OC(C)(C)CC2	-11.5	1.4	5.3%	4.1%	-3.5%	15.6%
Cc1cnc(NC(=O)Cc2ccc(C)c(C)c2)s1	47.3*	20.1*	-23.2%	5.5%	0.0%	1.5%
CC(=O)Nc1ccc(C(=O)/C=C/c2ccco2)cc1	-7.2	-1.5	33.0%	18.0%	24.2%	-1.5%

Bioassay records (PubChem BioAssay)
